High-throughput results as filed in PubChem.
This is a sample that favours compounds with a hit; in the whole collection about 0.83% have one here.
Menin-MLL TR inh – menin-MLL binding inhibition, Texas Red mutant peptide; O00255; Menin + Texas Red MLL mutant peptide, fluorescence polarization; Potency, µM (series often up to 61.6 µM), most hits filed as inhibitors; 0.23% of 270,000 active; active means well fitted inhibition curve with a large enough effect in the polarisation, with a control signal flat, not every such curve was filed as active; inconclusive means small, poorly fitted or top-dose-only effect, or effect the other way, or a change in a side signal; inactive means no such curve, though single readings can be large or run the other way; the % refers to the polarisation
Menin MLL FP FL – displaces fluorescein MLL peptide from human menin | 290,000 tested, under 10 active | AID 1766 | FP activity change, % at 61.4 µM | Fluorescence polarization, fluorescein-MLL peptide displacement from menin; active means well fitted curve in the direction sought with a large enough effect in the polarisation, not every such curve was filed as active; inconclusive means small, poorly fitted or top-dose-only effect, or effect the other way, or a change in a side signal; inactive means no such curve, though single readings can be large or run the other way; the % refers to the polarisation
Six1-Eya2 blk – inhibitors of human Six1/Eya2 interaction; Q15475+O00167; AlphaScreen GST-Six1/His-Eya2 binding, biochemical; active compounds read low; activity change, % (test concentration not listed); 0.56% of 360,000 active
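Homogeneous AlphaScreen proximity assay pairing GST-Six1 with His-tagged Eya2 (added as 5X mix: 250 nM and 500 nM) in 50 mM Tris pH 8.0, 300 mM NaCl, 1 mM TCEP. Glutathione donor and nickel acceptor beads; 1 h, 37 °C, dark.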
CtBP-E1A blk – CtBP/E1A binding inhibition. activity change, % (test concentration not listed). AID 651724. 0.49% of 340,000 active. AlphaScreen GST-E1A/His-CtBP binding, 1536-well; active compounds read low
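In 5 uL wells, 23 nL compound meets equimolar GST-E1A and His-CtBP (5X stock 125 nM each) for 2 h, 37 °C. Beads (5X, 50 ug/mL) then 1 h, 37 °C, dark.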
GLS inhibitor – glutaminase GLS (human) inhibition; O94925; GLS enzymatic activity, qHTS titration; Potency, µM (series often up to 45.5 µM), most hits filed as inhibitors; 0.21% of 410,000 active; AID 624170; active means well fitted inhibition curve with a large enough effect; inconclusive means small, poorly fitted or top-dose-only effect, or another doubt; inactive means no such curve, though single readings can be large or run the other way
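Glutamate formation by hKGA was monitored fluorometrically using coupled glutamate oxidase, HRP and Amplex Red. Substrate was added as 1 mM L-glutamine solution; incubation was 30 min at RT after an initial read.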
MLL CXXC-DNA inh – blocks binding of human MLL CXXC domain to DNA. Potency, µM (titrated, usually from 115 µM), most hits filed as inhibitors. AID 2662. Q03164. MLL-CXXC / FITC-HOXA9 DNA fluorescence polarization. 0.037% of 290,000 active; active means well fitted inhibition curve with a large enough effect in the polarisation, with a control signal flat, not every such curve was filed as active; inconclusive means small, poorly fitted or top-dose-only effect, or effect the other way, or a change in a side signal; inactive means no such curve, though single readings can be large or run the other way; the % refers to the polarisation
Target sequence (Q03164 whole entry, looked up, the tested form may be a part): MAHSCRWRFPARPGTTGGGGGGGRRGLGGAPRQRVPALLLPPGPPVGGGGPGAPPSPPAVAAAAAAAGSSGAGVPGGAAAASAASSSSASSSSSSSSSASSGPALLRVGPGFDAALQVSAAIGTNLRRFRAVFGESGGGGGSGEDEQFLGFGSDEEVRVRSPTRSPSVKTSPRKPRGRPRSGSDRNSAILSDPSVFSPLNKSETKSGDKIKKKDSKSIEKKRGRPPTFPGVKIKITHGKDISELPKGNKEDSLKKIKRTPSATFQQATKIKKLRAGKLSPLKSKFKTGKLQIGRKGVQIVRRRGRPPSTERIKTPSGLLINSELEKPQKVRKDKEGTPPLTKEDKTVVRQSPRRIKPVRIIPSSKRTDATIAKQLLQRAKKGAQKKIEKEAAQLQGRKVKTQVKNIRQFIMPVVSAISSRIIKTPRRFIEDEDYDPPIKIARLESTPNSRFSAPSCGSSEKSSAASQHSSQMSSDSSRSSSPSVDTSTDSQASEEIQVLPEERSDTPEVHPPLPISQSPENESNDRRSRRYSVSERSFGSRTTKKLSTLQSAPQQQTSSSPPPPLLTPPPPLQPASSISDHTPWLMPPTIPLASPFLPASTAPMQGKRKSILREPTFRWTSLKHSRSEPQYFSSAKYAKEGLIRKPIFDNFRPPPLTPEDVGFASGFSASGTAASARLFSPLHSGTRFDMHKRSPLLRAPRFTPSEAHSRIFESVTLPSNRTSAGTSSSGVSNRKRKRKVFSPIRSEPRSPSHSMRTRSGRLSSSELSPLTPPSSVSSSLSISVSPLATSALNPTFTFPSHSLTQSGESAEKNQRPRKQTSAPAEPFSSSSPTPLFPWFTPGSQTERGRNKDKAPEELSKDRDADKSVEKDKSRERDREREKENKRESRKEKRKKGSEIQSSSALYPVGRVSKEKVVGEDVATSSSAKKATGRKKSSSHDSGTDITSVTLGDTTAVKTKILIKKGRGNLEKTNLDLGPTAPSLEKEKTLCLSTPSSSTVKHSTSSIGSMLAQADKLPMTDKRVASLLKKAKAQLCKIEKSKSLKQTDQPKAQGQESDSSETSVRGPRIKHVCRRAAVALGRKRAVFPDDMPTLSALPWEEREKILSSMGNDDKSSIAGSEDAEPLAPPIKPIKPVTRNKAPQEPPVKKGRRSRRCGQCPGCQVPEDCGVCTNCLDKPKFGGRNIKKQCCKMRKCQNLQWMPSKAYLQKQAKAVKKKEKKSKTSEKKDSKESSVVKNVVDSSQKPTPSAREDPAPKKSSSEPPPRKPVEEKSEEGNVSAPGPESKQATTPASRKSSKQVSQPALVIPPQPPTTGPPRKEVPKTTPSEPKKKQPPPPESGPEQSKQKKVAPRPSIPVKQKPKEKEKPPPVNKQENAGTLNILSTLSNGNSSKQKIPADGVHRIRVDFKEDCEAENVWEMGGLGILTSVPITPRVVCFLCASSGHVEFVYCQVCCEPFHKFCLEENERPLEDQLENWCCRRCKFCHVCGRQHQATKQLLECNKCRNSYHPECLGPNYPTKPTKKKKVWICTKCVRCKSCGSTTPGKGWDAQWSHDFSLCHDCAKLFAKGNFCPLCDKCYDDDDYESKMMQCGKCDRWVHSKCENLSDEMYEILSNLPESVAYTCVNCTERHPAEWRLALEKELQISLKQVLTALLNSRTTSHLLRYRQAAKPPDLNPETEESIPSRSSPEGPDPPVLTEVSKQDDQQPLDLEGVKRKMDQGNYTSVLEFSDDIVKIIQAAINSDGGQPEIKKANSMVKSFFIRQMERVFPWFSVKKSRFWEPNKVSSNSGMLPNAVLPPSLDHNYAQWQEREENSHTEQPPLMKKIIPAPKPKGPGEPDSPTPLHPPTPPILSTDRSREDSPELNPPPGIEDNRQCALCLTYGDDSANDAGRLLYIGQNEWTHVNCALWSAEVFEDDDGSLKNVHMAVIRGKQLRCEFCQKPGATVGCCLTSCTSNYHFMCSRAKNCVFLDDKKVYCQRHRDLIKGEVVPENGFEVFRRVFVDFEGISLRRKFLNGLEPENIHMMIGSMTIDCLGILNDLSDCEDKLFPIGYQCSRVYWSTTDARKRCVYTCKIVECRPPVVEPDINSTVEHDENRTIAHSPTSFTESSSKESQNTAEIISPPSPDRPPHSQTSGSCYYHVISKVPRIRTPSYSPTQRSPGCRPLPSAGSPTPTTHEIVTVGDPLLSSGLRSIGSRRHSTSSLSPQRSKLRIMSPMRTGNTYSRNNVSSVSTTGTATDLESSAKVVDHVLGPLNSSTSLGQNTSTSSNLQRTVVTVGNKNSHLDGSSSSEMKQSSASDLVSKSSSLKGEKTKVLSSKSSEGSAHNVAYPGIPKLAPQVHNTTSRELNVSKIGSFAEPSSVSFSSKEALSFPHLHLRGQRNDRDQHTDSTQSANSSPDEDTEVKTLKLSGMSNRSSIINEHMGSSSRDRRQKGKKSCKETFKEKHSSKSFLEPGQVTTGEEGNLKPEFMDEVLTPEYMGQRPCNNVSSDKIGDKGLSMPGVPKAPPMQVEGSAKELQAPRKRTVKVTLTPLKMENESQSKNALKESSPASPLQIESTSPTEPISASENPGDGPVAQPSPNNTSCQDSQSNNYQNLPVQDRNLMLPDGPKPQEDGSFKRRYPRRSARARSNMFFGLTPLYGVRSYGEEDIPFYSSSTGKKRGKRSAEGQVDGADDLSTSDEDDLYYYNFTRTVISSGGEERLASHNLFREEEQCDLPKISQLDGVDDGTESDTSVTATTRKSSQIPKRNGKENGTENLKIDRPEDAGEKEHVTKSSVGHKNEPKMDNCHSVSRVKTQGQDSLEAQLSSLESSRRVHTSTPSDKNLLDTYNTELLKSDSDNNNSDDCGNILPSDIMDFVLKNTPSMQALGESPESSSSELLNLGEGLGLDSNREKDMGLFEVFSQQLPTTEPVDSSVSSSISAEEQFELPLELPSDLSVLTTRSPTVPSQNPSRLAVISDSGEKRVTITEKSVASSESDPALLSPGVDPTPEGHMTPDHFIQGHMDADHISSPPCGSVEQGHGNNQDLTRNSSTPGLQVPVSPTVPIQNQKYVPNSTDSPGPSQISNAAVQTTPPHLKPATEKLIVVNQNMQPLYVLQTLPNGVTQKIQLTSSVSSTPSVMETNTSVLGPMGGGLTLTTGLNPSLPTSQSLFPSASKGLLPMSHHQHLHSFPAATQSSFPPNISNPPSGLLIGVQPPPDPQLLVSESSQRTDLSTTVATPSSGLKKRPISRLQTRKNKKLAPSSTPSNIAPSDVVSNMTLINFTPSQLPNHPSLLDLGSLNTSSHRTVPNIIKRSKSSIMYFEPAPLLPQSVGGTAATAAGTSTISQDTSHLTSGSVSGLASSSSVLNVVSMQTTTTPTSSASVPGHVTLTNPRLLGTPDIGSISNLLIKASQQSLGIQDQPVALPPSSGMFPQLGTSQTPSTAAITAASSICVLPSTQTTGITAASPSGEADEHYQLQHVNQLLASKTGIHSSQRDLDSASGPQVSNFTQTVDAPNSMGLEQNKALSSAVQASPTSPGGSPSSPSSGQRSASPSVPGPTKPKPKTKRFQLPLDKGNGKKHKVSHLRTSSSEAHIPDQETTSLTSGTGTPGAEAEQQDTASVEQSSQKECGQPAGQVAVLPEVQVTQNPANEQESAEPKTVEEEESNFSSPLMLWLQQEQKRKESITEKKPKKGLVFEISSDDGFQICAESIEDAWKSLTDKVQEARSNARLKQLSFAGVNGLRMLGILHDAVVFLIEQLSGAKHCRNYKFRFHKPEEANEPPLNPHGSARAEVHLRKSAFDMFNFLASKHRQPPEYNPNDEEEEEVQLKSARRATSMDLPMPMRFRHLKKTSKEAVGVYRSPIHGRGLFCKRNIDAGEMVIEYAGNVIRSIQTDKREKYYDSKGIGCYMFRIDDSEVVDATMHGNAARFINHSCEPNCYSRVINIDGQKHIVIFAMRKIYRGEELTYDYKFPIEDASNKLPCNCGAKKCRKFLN
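Fluorescence polarization: 7 uM MLL-CXXC (stock) preincubated 5 min with compounds, then 50 nM fluorescein-HOX-A9 DNA (stock) added; 30 min ambient. Buffer 50 mM Tris-HCl pH 7.5, 50 mM NaCl, 1 mM DTT, 0.05% BSA.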
A number is an active result. Unless noted, no stated cut-off is given here; in the data, active means activity change below about -65%; inconclusive means mostly about -30% to -63%; inactive means weaker than that.

Cc1cc(C)cc(Oc2nc3c(C)cccn3c(=O)c2/C=C(\C#N)c2nc3ccccc3s2)c1 was read as GLS inhibitor inactive.
O=C(NNS(=O)(=O)c1ccc(F)cc1)c1ccccc1 was read as Menin-MLL TR inh inactive, Menin MLL FP FL inactive, Six1-Eya2 blk inactive, CtBP-E1A blk inactive, GLS inhibitor inactive and MLL CXXC-DNA inh inactive.
For COC(=O)c1cc(O)cc(OC)c1Oc1cc(C)cc(O)c1C(=O)O the results were Menin MLL FP FL inactive, Six1-Eya2 blk inconclusive, CtBP-E1A blk inactive, GLS inhibitor 11.2µM and MLL CXXC-DNA inh inactive.
`C/C(=N\NC(=O)c1c[nH]c2ccccc12)c1ccccn1` gave Menin-MLL TR inh inactive, Menin MLL FP FL inactive, Six1-Eya2 blk -93, CtBP-E1A blk -93, GLS inhibitor inactive and MLL CXXC-DNA inh inactive.
Screening COc1cc2[nH]c(=S)nc(NCc3ccccc3)c2cc1OC returned Menin-MLL TR inh inactive, Menin MLL FP FL inactive, Six1-Eya2 blk -78, CtBP-E1A blk -82, GLS inhibitor inactive and MLL CXXC-DNA inh inactive.
Screening Cn1cc(S(=O)(=O)N2CCCCC2)cc1C(=O)NCc1ccc(Cl)cc1 returned GLS inhibitor inactive.
`O=C(Nc1nnc(CC2=CCCCC2)s1)c1cccs1` gave Menin-MLL TR inh inactive, Menin MLL FP FL inactive, Six1-Eya2 blk inactive, CtBP-E1A blk inactive, GLS inhibitor inactive and MLL CXXC-DNA inh inactive.
For COc1ccccc1Nc1n[nH]c(=S)s1 the results were Menin-MLL TR inh inactive, Menin MLL FP FL inactive, Six1-Eya2 blk inactive, CtBP-E1A blk inactive, GLS inhibitor 10µM and MLL CXXC-DNA inh inactive.
Screening Cc1cc(C)nc(N/N=C/c2cc(Br)ccc2O)n1 returned Menin MLL FP FL inactive, Six1-Eya2 blk inconclusive, CtBP-E1A blk -81, GLS inhibitor inactive and MLL CXXC-DNA inh inconclusive.
For COC(=O)c1c(NC(=O)CCCOc2cccc(C)c2)sc2c1C(C(=O)OC)CC2 (centres undefined) the results were GLS inhibitor inactive.
For CCN[C@@H]1CN(CCCOC)S(=O)(=O)c2sc(S(N)(=O)=O)cc21 the results were Menin-MLL TR inh inactive, Menin MLL FP FL inactive, GLS inhibitor inactive and MLL CXXC-DNA inh inactive.
`N#Cc1c(N)nc(SC2CCCCC2=O)c(C#N)c1-c1ccco1` (centres undefined) gave Six1-Eya2 blk -66, CtBP-E1A blk inconclusive and GLS inhibitor inactive.
CC1CCCCC1NC(=O)COC(=O)c1c2c(nc3ccccc13)/C(=C\c1ccco1)CC2 (centres undefined) was read as Six1-Eya2 blk inconclusive, CtBP-E1A blk inactive and GLS inhibitor 11µM.
CCOc1ccc2[nH]c(C(=O)N/N=C/c3ccc(OC)cc3)cc2c1 was read as Menin-MLL TR inh inactive, Menin MLL FP FL inactive, Six1-Eya2 blk inactive, CtBP-E1A blk inactive, GLS inhibitor inactive and MLL CXXC-DNA inh inactive.
For Cc1oc(/C=N/NC(=O)CC2(C)OCCO2)cc1Br the results were Menin-MLL TR inh inactive, Menin MLL FP FL inactive, Six1-Eya2 blk inactive, CtBP-E1A blk inactive, GLS inhibitor inactive and MLL CXXC-DNA inh inactive.
`Cc1[nH]c(N=Nc2ccccc2)nc1N=Nc1ccccc1` gave Menin MLL FP FL inactive, Six1-Eya2 blk inconclusive, CtBP-E1A blk -66, GLS inhibitor inactive and MLL CXXC-DNA inh inconclusive.
`N#Cc1c(SCC(=O)Nc2ccc(C(F)(F)F)cc2)sc2c(O)cc(=O)[nH]c12` gave Menin-MLL TR inh inconclusive, Menin MLL FP FL inactive, Six1-Eya2 blk inactive, CtBP-E1A blk inactive, GLS inhibitor inactive and MLL CXXC-DNA inh inactive.
Screening Cc1ccc2nc(-c3ccncc3)c(NC3CCCC3)n2c1 returned Menin-MLL TR inh inactive, Menin MLL FP FL inactive, Six1-Eya2 blk inactive, CtBP-E1A blk inactive, GLS inhibitor inactive and MLL CXXC-DNA inh inactive.
`S=c1[nH]nc(-c2ccccc2)n1/N=C/c1ccc(Cl)cc1` gave Menin-MLL TR inh inconclusive, Menin MLL FP FL inactive, Six1-Eya2 blk inactive, GLS inhibitor 16µM and MLL CXXC-DNA inh inactive.
Screening Cc1ccc(NC(=S)c2nc3ccccc3[nH]2)cc1 returned Menin-MLL TR inh inconclusive, Menin MLL FP FL inactive, Six1-Eya2 blk -80.6, CtBP-E1A blk -72.1, GLS inhibitor inactive and MLL CXXC-DNA inh inactive.
Screening Oc1ccccc1/C=N/Nc1nn[nH]n1 returned Menin MLL FP FL inactive, Six1-Eya2 blk -91.1, GLS inhibitor inactive and MLL CXXC-DNA inh inactive.
